# Laboratory results reported in PubChem BioAssay AID1347044 (National Center for Advancing Translational Sciences (NCATS), 2019).
# The whole screen tested about 1,400 compounds, of which about 1,100 (79%) were called active. About 20% were inconclusive and are not listed. Calls come from the whole dose curve. The set was probably picked from earlier hits. Only a sample is shown.
# Biological target: Atrial natriuretic peptide receptor 1 (Homo sapiens) (UniProt P16066)
# Assay: Natriuretic polypeptide receptor (hNpr1) antagonism - Confirmation; note: nearly all actives have a fitted effect of over 70% in size
# Details: HEK293 hNpr1 cGMP GloSensor luminescence, ANP-stimulated
# Experimental: In order to identify small molecular compounds that inhibit the hNpr1 receptor we developed a high-throughput assay to measure inhibition of the guanylate cyclase activity of the receptor. cGMP production was measured using a circular permutated Firefly luciferase (FLuc) enzyme functionally linked to the cGMP binding domain of human phosphodiesterase 5 (GloSensor technology pGS-40F, (Fan, F. et al. 2008). The cGMP-sensor was expressed in human embryonic kidney 293 (HEK-293) cells and FLuc activity was measured after stimulation with hNrp agonist peptide. hNrp agonists activates the receptor's associated guanylyl cyclase (GC) domain producing cGMP which then binds to the GloSensor resulting in FLuc activation, the enzymatic activity of which can be measured as bioluminescence with addition of luciferin substrate. A cytotoxicity counter-screen using the HEK-hNpr1-cGMP-sensor cells was also performed on the follow-up compounds. F. Fan, B. F. Binkowski, B. L. Butler, P. F. Stecha, M. K. Lewis, K. V. Wood, Novel genetically encoded biosensors using firefly luciferase. ACS Chem Biol 3, 346-351 (2008).
# PROTOCOL TABLES (as described by Inglese J, Shamu CE and Guy RK. 2007) SEQUENCE No. (e.g., 1, 2, 3, etc.); PARAMETER (e.g., Cells, Incubation, Reagent, etc.); VALUE and DESCRIPTION. GLOSENSOR PROTOCOL 1. Cells. Seed 1500 HEK293 cGMP-sensor cells expressing hNpr1 per well in 4uL into Greiner 1536-well white/solid bottom high base, tissue culture-treated plates. 2. Incubation. Incubate plated cells at 37C in 5% CO2, 95% RH overnight. 3. Reagent. Add 1uL per well GloSensor reagent from Promega (2% final concentration) or CO2 independent media vehicle control to respective columns of Greiner 1536-well plates. 4. Incubation. Incubate plated cells at room temperature for 2 h, protect from light. 5. Compounds. Library compounds and A-71915 control added at 23 nL per well, transferred by Pin Tool. 6. Incubation. Incubate plated cells for 30 min. at room temperature, protect from light. 7. Detector. GloSensor baseline pre-read luminescence measured using CCD-based camera (Viewlux). 8. Compound. Add 1uL of hNppA peptide to 0.1 nM final concentration to stimulate hNpr1 or CO2 independent media as vehicle control. 9. Incubation. Incubate treated cells at room temperature for 20 min., protect from light. 10. Detector. GloSensor post-hNppA luminescence measured using CCD-based camera (Viewlux). NOTES (numbers refer to Sequence numbers above) 1. HEK293 cells expressing hNpr1 and GIP/pGS-40F grown to 85-95% confluence (48-72 h) in T175 culture flasks (CO2 independent media supplemented with 10% FBS, 1% Pen/Strep antibiotics and 1 ug/mL puromycin). Trypsinize and harvest cells from T175 culture flasks and filter through 40 um cell strainer. Cells counted with Invitrogen Countess (30,000,000 - 50,000,000 cells/flask). Cells diluted to a final concentration of 375 cells/uL in CO2 independent media and a Millipore multidrop used to dispense 1500 cells per well (4uL/well) into 13 1536-well Greiner White/Solid bottom, high base tissue-culture treated (TC) plates and one Aurora 1536-well Black/Clear bottom, low base, TC plate (for visual inspection of cell health throughout the duration of the assay). 2. Cells incubated overnight at ambient temperature, 24 h. at 37C in 95% RH incubator protected from light, covered with metal lid with gas-exchange holes. 3. […]
# Potency is the fitted concentration of half-maximal effect.
# Atrial natriuretic peptide receptor 1 (Homo sapiens), sequence (P16066 whole entry, looked up): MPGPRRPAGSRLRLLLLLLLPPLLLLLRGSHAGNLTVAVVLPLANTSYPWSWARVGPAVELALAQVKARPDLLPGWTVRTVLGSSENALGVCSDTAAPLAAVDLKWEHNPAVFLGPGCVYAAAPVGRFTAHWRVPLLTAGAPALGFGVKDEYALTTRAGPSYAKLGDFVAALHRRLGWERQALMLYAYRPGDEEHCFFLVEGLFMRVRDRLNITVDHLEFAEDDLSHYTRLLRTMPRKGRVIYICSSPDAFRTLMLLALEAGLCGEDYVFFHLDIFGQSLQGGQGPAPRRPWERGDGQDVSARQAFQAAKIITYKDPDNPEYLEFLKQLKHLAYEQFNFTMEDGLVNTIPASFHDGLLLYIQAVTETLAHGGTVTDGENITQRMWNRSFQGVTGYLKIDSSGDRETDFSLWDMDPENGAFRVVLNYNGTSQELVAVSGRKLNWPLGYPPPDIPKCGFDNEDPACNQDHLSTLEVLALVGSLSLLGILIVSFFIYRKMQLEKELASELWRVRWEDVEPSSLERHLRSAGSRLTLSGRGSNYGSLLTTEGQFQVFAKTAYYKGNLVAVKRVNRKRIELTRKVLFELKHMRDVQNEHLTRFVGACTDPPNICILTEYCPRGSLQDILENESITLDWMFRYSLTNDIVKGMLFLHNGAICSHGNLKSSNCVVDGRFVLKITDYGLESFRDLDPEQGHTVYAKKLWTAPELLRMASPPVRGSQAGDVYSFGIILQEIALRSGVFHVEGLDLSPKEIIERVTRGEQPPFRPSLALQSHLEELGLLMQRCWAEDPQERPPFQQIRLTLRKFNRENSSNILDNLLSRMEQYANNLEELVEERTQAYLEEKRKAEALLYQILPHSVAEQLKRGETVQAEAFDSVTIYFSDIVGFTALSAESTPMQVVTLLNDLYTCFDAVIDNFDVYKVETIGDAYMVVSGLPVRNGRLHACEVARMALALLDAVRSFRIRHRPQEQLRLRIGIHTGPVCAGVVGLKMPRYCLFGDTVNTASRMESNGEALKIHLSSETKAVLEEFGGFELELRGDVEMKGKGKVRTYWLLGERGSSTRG
row,Compound,Potency
1,COc1cc2c(cc1Oc1cccc(N(C)C)c1)NC(=O)C21CCN(CCC(C)C)CC1,35.3 µM (active)
2,COc1cc2c(cc1Oc1cccc(N(C)C)c1)NC(=O)C21CCN(Cc2ccccn2)CC1,21.7 µM (active)
3,COc1cc2c(cc1OCc1ccncc1)NC(=O)C21CCN(c2ncc(F)cn2)CC1,39.6 µM (active)
4,COc1cc2c(cc1Oc1cccc(N(C)C)c1)NC(=O)C21CCN(c2cnccn2)CC1,21.7 µM (active)
5,CCC(CC)c1cc([C@H]2CN3CC[C@H]2C[C@@H]3CNC(=O)NCc2ccccc2)nc(-c2ccncc2)n1,19.3 µM (active)
